Assay results: PubChem BioAssay (NCATS)
Results filed as inconclusive are left out. A number with no mark means an inactive call. Active and inactive are the calls of the source. The call rests on the fitted dose curve; in most records, active means well fitted curve in the direction sought with a large enough effect; inconclusive means small, poorly fitted or top-dose-only effect, or another doubt; inactive means no such curve, though single readings can be large; an effect the other way counts as inactive or inconclusive.

Assay: qHTS for Inhibitors of Plasmodium falciparum (DD2) proliferation (AID 504314);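 on activity, negative = inhibition: parasite DNA measured by SYBR Green fluorescence after red cell lysis; plate controls were DMSO vehicle for no effect and artemisinin wells for full effect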
Conditions: P. falciparum Dd2 in erythrocytes, SYBR Green growth, 72 h; series mostly up to 1.12 µM; activity, negative = inhibition: at the top concentration
Summary of the method: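 SYBR Green DNA-fluorescence growth assay: infected RBCs at 0.3% parasitemia, 2.5% hematocrit, 72 h compound exposure, 37C, 5% CO2; overnight lysis with dye at RT; normalized to 0.29 uM artemisinin and vehicle.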
Potency means the concentration at half of the fitted maximal effect.

| Compound | activity, negative = inhibition | Potency |
| --- | --- | --- |
| COC(=O)CCC(=O)OC1(C)C(=O)C2=CN(c3ccccc3)C(c3ccc(OC)cc3)=CC2=C(Br)C1=O (configuration not stated) | 1.63% |  |
| COC(=O)CCC(=O)OC1(C)C(=O)C2=CN(Cc3ccc(OC)cc3)C(c3ccc(OC)cc3)=CC2=C(Br)C1=O (configuration not stated) | 0.139% |  |
| CCCC[C@]12Cc3cc(OC)c(OC)cc3[C@H](O1)C1=C(O2)C(=O)c2ccccc2C1=O |  | 3 µM (active) |
| COC(=O)c1ccccc1S(=O)(=O)N1CCc2nc(COc3ccccc3)c3c(c2C1)CO[C@@H](C)C3 | -2.73% |  |
| CCOC(=O)CN1C(=O)N[C@@H](CCc2ccccc2)[C@@H](C(=O)OC)[C@H]1C | -0.87% |  |
| COC(=O)[C@@H](NC(=O)N1CCc2nc(-c3ccc(OC)cc3C)c3c(c2C1)CO[C@@H](c1ccccc1)C3)C(C)C | -1.36% |  |
| CCCCC1=CC2=C(c3ccco3)C(=O)C(C)(OC(=O)c3ccc(OC)cc3)C(=O)C2=CN1CCc1c[nH]c2ccccc12 (configuration not stated) | -0.0948% |  |
| COC(=O)CCCC1=CC2=C(c3ccccc3)C(=O)C(C)(OC(=O)C3CCCC3)C(=O)C2=CN1Cc1ccccc1 (configuration not stated) | -6.35% |  |
| C=C(C)C(=O)c1ccc2c(c1)OCO2 | 0.0177% [at 6.11 µM] |  |
| CC(C)CON=C1C[C@@H](O)[C@@H](O)[C@@H]2[C@H]3C(=O)N(C4CCCCC4)C(=O)[C@@H]3CC[C@H]12 | -6.53% [at 6.11 µM] |  |
| COc1ccc2c(c1)O[C@@H](c1cccc(C(F)(F)F)c1)[C@H](OC(=O)N[C@H]1CCCc3ccccc31)C2=O | -8.13% [at 6.11 µM] |  |
| C=CC1=C2C=C(C3CC3)N(Cc3ccco3)C=C2C(=O)C(C)(OC(=O)c2ccco2)C1=O (configuration not stated) | 0.184% |  |
| COC/C=C/C1=CC2=CC(=O)C(C)(OC(=O)c3cnc4ccccc4n3)C(=O)C2=CN1Cc1ccc2c(c1)OCO2 (configuration not stated) | 2.69% |  |
| O=C(NS(=O)(=O)c1ccc(F)cc1)O[C@@H]1C(=O)c2cc(Br)ccc2O[C@H]1c1ccc2c(c1)OCO2 | -1.04% [at 6.11 µM] |  |
| C=C(C(C)=O)C(O)c1cccs1 (configuration not stated) | -9.04% [at 6.11 µM] |  |
| COC(=O)[C@@H]1[C@@H](C)N(CCc2cc(OC)c(OC)c(OC)c2)C(=O)N[C@H]1c1ccccc1 | 2.04% |  |
| CCN1C(=O)N(C)[C@@H](c2ccccc2)C(C(=O)OC)=C1C | -1.23% |  |
| CCN1C(=O)N[C@@H](c2cccc(F)c2)C(C(C)=O)=C1C | 0.504% |  |
| COC/C=C/C1=CC2=CC(=O)C(C)(OC(=O)c3cnc4ccccc4n3)C(=O)C2=CN1CCOC (configuration not stated) | -3.94% |  |
| C=CCN1c2ccccc2[C@]23C[C@@H](C(=O)OC)N(S(=O)(=O)c4cccs4)C2=NC(C(=O)OC)=C(C(=O)OC)[C@H]13 | 1.77% |  |
| COC(=O)C1=C(C(=O)OC)[C@@H]2N(C)c3ccc(OC)cc3[C@@]23C[C@@H](C(=O)OC)N(S(=O)(=O)c2ccc4c(c2)OCCN4C)C3=N1 | -0.857% |  |
| CCOC(=O)CN1C(=O)N[C@@H](c2cccc(C(F)(F)F)c2)[C@H](C(=O)OC)[C@H]1C | -5.39% |  |
| C=CCOC(=O)N[C@H](C(C(=O)OC)=C(C)NCc1ccccc1)c1ccc(C)cc1 | -6.13% [at 6.11 µM] |  |
| C=C[C@@]1(C)CC[C@H](O)[C@H]2C(=O)CCC[C@H]21 | -10.8% [at 6.11 µM] |  |
| CCN1C(=O)N[C@H](c2ccc(Br)cc2)C(C(=O)OC)=C1C | 2.65% |  |
| CCCCC1=CC2=CC(=O)C(C)(OC(=O)CC)C(=O)C2=CN1CCc1c[nH]c2ccccc12 (configuration not stated) | 2.79% |  |
| COC(=O)CCC(=O)OC1(C)C(=O)C=C2C=C(C3CC3)N(C3CC3)C=C2C1=O (configuration not stated) | 1.21% |  |

Assay: qHTS for Inhibitors of Plasmodium falciparum (GB4) proliferation (AID 504315); further: nearly all actives have a fitted effect of over 50% in size;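 on activity change, negative = inhibition: 0% = DMSO vehicle and -100% = 0.29 µM artemisinin control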
Conditions: P. falciparum GB4 in erythrocytes, SYBR Green DNA, 72 h; series mostly up to 6.7 µM; activity change, negative = inhibition: at the top concentration
Summary of the method: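 Parasite growth measured as SYBR Green DNA fluorescence (ex 485, em 535 nm) after overnight lysis following 72 h culture at 37 °C, 0.3% parasitemia, 2.5% hematocrit. Values normalized against DMSO and 0.29 uM artemisinin controls, with plate-stack correction.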

| Compound | activity change, negative = inhibition | Potency |
| --- | --- | --- |
| COC/C=C/C1=CC2=CC(=O)C(C)(OC(=O)c3cnc4ccccc4n3)C(=O)C2=CN1CCCCO (configuration not stated) | 10.6% |  |
| CCN1C(=O)N[C@@H](c2cccs2)C(C(C)=O)=C1C | 7.87% |  |
| CC(=O)C1=C(C)N(Cc2ccccc2)C(=O)N[C@H]1c1ccco1 | -8.13% |  |
| COC(=O)C1=C(C(=O)OC)[C@@H]2N(C)c3ccc(OC)cc3[C@@]23C[C@@H](C(=O)OC)N(S(=O)(=O)c2cccs2)C3=N1 | 6.17% |  |
| COC(=O)[C@]1(C)C=C[C@@H](C)[C@H](c2ccccc2Br)N1C(=O)C(F)(F)F | 19.2% |  |
| COC(=O)C1(C(=O)OC)CC(CO)C(=O)[C@@H]1c1ccccc1 (some centres not stated) | -13.5% |  |
| COC(=O)[C@@H](NC(=O)N1CCc2nc(-c3ccccc3)c3c(c2C1)CO[C@@H](C)C3)C(C)C | -2.87% |  |
| CCN1C(=O)[C@@H]2[C@H]3[C@H](O)[C@H](O)CC(=NO[C@@H](C)c4cc(-c5c(C)cc(C)cc5C)no4)[C@@H]3CC[C@H]2C1=O | 5.14% |  |
| CC1(C)O[C@@H]2[C@@H](O1)C(c1ccccc1)(c1ccccc1)OP(=O)(O)OC2(c1ccccc1)c1ccccc1 | 13.9% |  |
| COc1cc2c(cc1OC)[C@@H]1O[C@](CCCCN3C(=O)c4ccccc4C3=O)(C2)Oc2cc(C)n(-c3ccccc3)c(=O)c21 |  | 1.35 µM (active) |
| CCCCc1nc2c(c3c1C[C@H](C)OC3)CN(S(=O)(=O)c1ccc(Cl)c3nonc13)CC2 | -6.68% |  |
| COC(=O)CC=C[C@@H](C)[C@H](OC)c1cc(F)ccc1Br | 8.82% |  |
| COC(=O)N[C@@H](c1ccccc1)[C@]1(C(=O)OC)CCCC1=O | 6.9% |  |
| COC(=O)CCC(=O)OC1(C)C(=O)C2=CN(c3ccccc3)C(c3ccc(OC)cc3)=CC2=C(Br)C1=O (configuration not stated) | -6.82% |  |
| COC(=O)CCC(=O)OC1(C)C(=O)C2=CN(Cc3ccc(OC)cc3)C(c3ccc(OC)cc3)=CC2=C(Br)C1=O (configuration not stated) | -12.3% |  |
| CCCC[C@]12Cc3cc(OC)c(OC)cc3[C@H](O1)C1=C(O2)C(=O)c2ccccc2C1=O |  | 1.69 µM (active) |
| COC(=O)c1ccccc1S(=O)(=O)N1CCc2nc(COc3ccccc3)c3c(c2C1)CO[C@@H](C)C3 | -7.01% |  |
| CCOC(=O)CN1C(=O)N[C@@H](CCc2ccccc2)[C@@H](C(=O)OC)[C@H]1C | 5.43% |  |
| COC(=O)[C@@H](NC(=O)N1CCc2nc(-c3ccc(OC)cc3C)c3c(c2C1)CO[C@@H](c1ccccc1)C3)C(C)C |  | 1.9 µM (active) |
| CCCCC1=CC2=C(c3ccco3)C(=O)C(C)(OC(=O)c3ccc(OC)cc3)C(=O)C2=CN1CCc1c[nH]c2ccccc12 (configuration not stated) | 9.63% |  |

| Compound | activity change, negative = inhibition | Potency |
| --- | --- | --- |
| COC(=O)CCCC1=CC2=C(c3ccccc3)C(=O)C(C)(OC(=O)C3CCCC3)C(=O)C2=CN1Cc1ccccc1 (configuration not stated) | 5.62% |  |
| C=C(C)C(=O)c1ccc2c(c1)OCO2 | 14.1% |  |
| CC(C)CON=C1C[C@@H](O)[C@@H](O)[C@@H]2[C@H]3C(=O)N(C4CCCCC4)C(=O)[C@@H]3CC[C@H]12 | -12.8% |  |
| COc1ccc2c(c1)O[C@@H](c1cccc(C(F)(F)F)c1)[C@H](OC(=O)N[C@H]1CCCc3ccccc31)C2=O | -11.8% |  |
| C=CC1=C2C=C(C3CC3)N(Cc3ccco3)C=C2C(=O)C(C)(OC(=O)c2ccco2)C1=O (configuration not stated) | 7.59% |  |
| COC/C=C/C1=CC2=CC(=O)C(C)(OC(=O)c3cnc4ccccc4n3)C(=O)C2=CN1Cc1ccc2c(c1)OCO2 (configuration not stated) | 8.64% |  |
| O=C(NS(=O)(=O)c1ccc(F)cc1)O[C@@H]1C(=O)c2cc(Br)ccc2O[C@H]1c1ccc2c(c1)OCO2 | 2.45% |  |
| C=C(C(C)=O)C(O)c1cccs1 (configuration not stated) | 11.1% |  |
| COC(=O)[C@@H]1[C@@H](C)N(CCc2cc(OC)c(OC)c(OC)c2)C(=O)N[C@H]1c1ccccc1 | 4.73% |  |
| CCN1C(=O)N(C)[C@@H](c2ccccc2)C(C(=O)OC)=C1C | -2.43% |  |
| CCN1C(=O)N[C@@H](c2cccc(F)c2)C(C(C)=O)=C1C | 4.69% |  |
| COC/C=C/C1=CC2=CC(=O)C(C)(OC(=O)c3cnc4ccccc4n3)C(=O)C2=CN1CCOC (configuration not stated) | 12.2% |  |
| C=CCN1c2ccccc2[C@]23C[C@@H](C(=O)OC)N(S(=O)(=O)c4cccs4)C2=NC(C(=O)OC)=C(C(=O)OC)[C@H]13 | -6.76% |  |
| COC(=O)C1=C(C(=O)OC)[C@@H]2N(C)c3ccc(OC)cc3[C@@]23C[C@@H](C(=O)OC)N(S(=O)(=O)c2ccc4c(c2)OCCN4C)C3=N1 | -26% |  |
| CCOC(=O)CN1C(=O)N[C@@H](c2cccc(C(F)(F)F)c2)[C@H](C(=O)OC)[C@H]1C | 12.9% |  |
| C=CCOC(=O)N[C@H](C(C(=O)OC)=C(C)NCc1ccccc1)c1ccc(C)cc1 | 5.12% |  |
| C=C[C@@]1(C)CC[C@H](O)[C@H]2C(=O)CCC[C@H]21 | 2.62% |  |
| CCN1C(=O)N[C@H](c2ccc(Br)cc2)C(C(=O)OC)=C1C | 2.91% |  |
| CCCCC1=CC2=CC(=O)C(C)(OC(=O)CC)C(=O)C2=CN1CCc1c[nH]c2ccccc12 (configuration not stated) | 0.44% |  |
| COC(=O)CCC(=O)OC1(C)C(=O)C=C2C=C(C3CC3)N(C3CC3)C=C2C1=O (configuration not stated) | -8.16% |  |
